# Values joined by “and” are separate entries in the source; they are usually repeats but may differ in a detail not shown here. Equal entries are not always repeated. Records with an inconclusive call do not appear. Some structures have more than one record in an assay (separate samples or runs), and their calls can disagree. Active and inactive are the calls of the source. Rule for the calls: active = hit-call score of the fitted dose curve at least 0.9, where 1 is the maximum; inconclusive = response in the unintended direction; inactive = score below 0.9.
# How the values were obtained:
# [1] = ACEA_AR_agonist_AUC_viability: ACEA Biosciences xCELLigence Real-Time Cell Analysis on Androgen Receptor Agonism for Viability (AID 2283775);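 for AC50: viability read 80 hours after compound addition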
# Procedure, shortened: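 Read-out is area under the impedance curve at 80 h post-dose in 22Rv1 cells, with DMSO as baseline and signal loss taken as reduced viability. Compounds ran in duplicate from 100 uM final.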
# [2] = ACEA_ER_AUC_viability: ACEA Biosciences xCELLigence Real-Time Cell Analysis on Estrogen Receptor Agonism for Viability (AID 2283782);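 note: hit means loss of impedance signal meaning reduced cell growth or viability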
# Procedure, shortened: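 T47D cells preconditioned in phenol red-free RPMI with charcoal-stripped FBS, then dosed with 8-point 1:4 series from 100 uM (up to 0.5% DMSO). Impedance monitored up to ~80 h; area-under-curve loss versus DMSO taken as viability.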
# [3] = test system: frog Estrogen Receptor (ESR1), gene 398734; test: ATG_frER1_XSP1: Attagene TRANS-FACTORIAL Multi-Species (XSP1) HepG2 Assay for frog Estrogen Receptor (ESR1) (AID 2283777)
# Procedure, shortened: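 HepG2 cells transiently transfected with frog ER–GAL4 chimera and GAL4-UAS reporter, with 3 nM 6-alpha-fluorotestosterone present; 24 h dosing, reporter mRNA quantified by RT-PCR and capillary electrophoresis, gain of signal versus DMSO.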
# [4] = test system: zebrafish Estrogen Receptor (ESR2A), gene 317734; test: ATG_zfER2a_XSP1: Attagene TRANS-FACTORIAL Multi-Species (XSP1) HepG2 Assay for zebrafish Estrogen Receptor (ESR2A) (AID 2283778)
# Procedure, shortened: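 HepG2 cells transiently transfected with GAL4-UAS reporter units driven by a zebrafish ESR2A–Gal4 chimera; 24 h compound exposure with 3 nM 6-alpha-fluorotestosterone present. Reporter mRNA measured by RT-PCR with fluorescent capillary electrophoresis, fitted positive versus DMSO.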
# [5] = target: chicken Estrogen Receptor (ESR1), ESR1 (gene 396099) (UniProt P06212); test: ATG_chERa_XSP1: Attagene TRANS-FACTORIAL Multi-Species (XSP1) HepG2 Assay for chicken Estrogen Receptor (ESR1) (AID 2283779)
# Procedure, shortened: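 HepG2 cells transiently transfected with GAL4-UAS reporter units for chimeric chicken ERα-Gal4, dosed 24 h with 3 nM 6-alpha-fluorotestosterone present. Reporter mRNA by RT-PCR and capillary electrophoresis; gain-of-signal fit versus DMSO.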
# [6] = target: Estrogen receptor (Homo sapiens) (UniProt P03372); test: ATG_hERa_XSP1: Attagene TRANS-FACTORIAL Multi-Species (XSP1) HepG2 Assay for human Estrogen Receptor (ESR1) (AID 2283780)
# Procedure, shortened: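 HepG2 cells transiently transfected with GAL4-UAS reporter units and chimeric NR-Gal4 constructs; 24 h after dosing, reporter mRNA quantified by RT-PCR and capillary electrophoresis. Medium contained 3 nM 6-alpha-fluorotestosterone; activity fitted as gain-of-signal versus DMSO.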
# [7] = test system: turtle Estrogen Receptor (ESR1), gene 101933533; test: ATG_trERa_XSP1: Attagene TRANS-FACTORIAL Multi-Species (XSP1) HepG2 Assay for turtle Estrogen Receptor (ESR1) (AID 2283781)
# Procedure, shortened: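 Turtle ERa as a GAL4 chimera in transiently transfected HepG2 cells; reporter mRNA quantified 24 h after dosing by RT-PCR and capillary electrophoresis. 3 nM 6-alpha-fluorotestosterone present; gain of signal versus DMSO.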
# [8] = ACEA_AR_antagonist_AUC_viability: ACEA Biosciences xCELLigence Real-Time Cell Analysis on Androgen Receptor Antagonism for Viability (AID 2283776);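 note: 22Rv1 human prostate cancer cells growing on impedance electrode plates; area under impedance growth curve at 80 h after dosing as viability; hits lower the growth signal relative to DMSO meaning cytotoxicity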
# Procedure, shortened: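 Real-time electrical impedance tracks 22Rv1 proliferation after continuous compound exposure (top 100 uM final, 1:4 steps, 8 concentrations). The 80 h area-under-curve serves as the cytotoxicity readout relative to DMSO.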
# [9] = STM_H9_NormalizedViability: Cytotoxicity Assessment at 120 hours in the Stemina devTOX quickPredict H9 human embryonic stem cell (hESC)-based Assay (AID 2283784)
# Procedure, shortened: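 Undifferentiated H9 hESCs kept pluripotent were exposed to compound, with media and chemical replaced every 24h. CellTiter-Fluor protease-substrate fluorescence was background-corrected and normalized per plate to the 0.1% DMSO vehicle; signal loss indicates reduced viability.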
# AR (gene 367) = AR (gene 367) (UniProt P10275); test: ACEA_AR_agonist_80hr: ACEA Biosciences xCELLigence Real-Time Cell Analysis on Androgen Receptor Agonism for Proliferation (AID 2283783);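 note: hits increase impedance growth signal above DMSO baseline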
# Procedure, shortened: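 Proliferation of 22Rv1 prostate cancer cells tracked by electrical impedance, endpoint taken at 80 hours after dosing. Eight-point 1:4 dilutions from 100 uM maximum final, duplicate; testosterone and MG132 as positive controls, assay media as negative.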
# Sequence of AR (gene 367) (P10275 whole entry, looked up): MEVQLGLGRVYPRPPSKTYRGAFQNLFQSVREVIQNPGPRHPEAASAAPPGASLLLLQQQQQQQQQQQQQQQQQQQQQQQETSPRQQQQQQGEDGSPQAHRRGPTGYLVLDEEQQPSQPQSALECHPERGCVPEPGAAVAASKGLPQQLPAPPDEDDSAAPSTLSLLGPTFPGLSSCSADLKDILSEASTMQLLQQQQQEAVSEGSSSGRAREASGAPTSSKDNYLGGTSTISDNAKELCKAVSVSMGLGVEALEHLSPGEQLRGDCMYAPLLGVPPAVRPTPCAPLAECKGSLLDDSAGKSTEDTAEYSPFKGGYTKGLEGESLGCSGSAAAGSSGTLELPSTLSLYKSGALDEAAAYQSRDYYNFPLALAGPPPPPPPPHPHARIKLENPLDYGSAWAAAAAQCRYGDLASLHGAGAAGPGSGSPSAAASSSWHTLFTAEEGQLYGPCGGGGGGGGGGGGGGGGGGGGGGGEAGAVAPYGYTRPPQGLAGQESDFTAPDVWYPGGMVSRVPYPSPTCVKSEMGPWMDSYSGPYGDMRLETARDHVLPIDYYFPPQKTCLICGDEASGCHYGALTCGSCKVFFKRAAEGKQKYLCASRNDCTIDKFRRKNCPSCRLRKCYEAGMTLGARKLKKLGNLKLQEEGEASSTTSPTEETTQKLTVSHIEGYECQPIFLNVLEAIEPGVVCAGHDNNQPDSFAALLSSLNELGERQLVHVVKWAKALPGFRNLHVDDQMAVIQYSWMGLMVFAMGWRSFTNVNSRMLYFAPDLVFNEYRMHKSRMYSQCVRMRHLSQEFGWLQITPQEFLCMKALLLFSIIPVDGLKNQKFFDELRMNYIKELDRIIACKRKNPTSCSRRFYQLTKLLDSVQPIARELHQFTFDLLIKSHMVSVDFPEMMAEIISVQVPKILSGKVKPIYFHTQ
# Sequence of chicken Estrogen Receptor (ESR1), ESR1 (gene 396099) (P06212 whole entry, looked up, the tested form may be a part): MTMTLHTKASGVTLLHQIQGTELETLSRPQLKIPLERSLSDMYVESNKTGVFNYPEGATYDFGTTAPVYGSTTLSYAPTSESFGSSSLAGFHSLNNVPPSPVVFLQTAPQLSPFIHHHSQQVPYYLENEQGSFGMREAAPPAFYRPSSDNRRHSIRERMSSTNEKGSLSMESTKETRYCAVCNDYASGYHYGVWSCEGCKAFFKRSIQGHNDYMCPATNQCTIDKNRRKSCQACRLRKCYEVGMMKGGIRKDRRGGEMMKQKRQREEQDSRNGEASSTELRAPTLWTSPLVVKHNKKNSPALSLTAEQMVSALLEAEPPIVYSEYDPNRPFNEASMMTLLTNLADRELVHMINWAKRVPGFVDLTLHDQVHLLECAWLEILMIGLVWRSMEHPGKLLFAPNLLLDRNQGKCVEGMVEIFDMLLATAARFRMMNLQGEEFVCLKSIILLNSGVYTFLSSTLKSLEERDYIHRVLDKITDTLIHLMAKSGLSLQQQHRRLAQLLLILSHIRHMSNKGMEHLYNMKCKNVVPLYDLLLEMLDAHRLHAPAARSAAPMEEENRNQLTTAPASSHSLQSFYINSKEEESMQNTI
# Sequence of Estrogen receptor (Homo sapiens) (P03372 whole entry, looked up, the tested form may be a part): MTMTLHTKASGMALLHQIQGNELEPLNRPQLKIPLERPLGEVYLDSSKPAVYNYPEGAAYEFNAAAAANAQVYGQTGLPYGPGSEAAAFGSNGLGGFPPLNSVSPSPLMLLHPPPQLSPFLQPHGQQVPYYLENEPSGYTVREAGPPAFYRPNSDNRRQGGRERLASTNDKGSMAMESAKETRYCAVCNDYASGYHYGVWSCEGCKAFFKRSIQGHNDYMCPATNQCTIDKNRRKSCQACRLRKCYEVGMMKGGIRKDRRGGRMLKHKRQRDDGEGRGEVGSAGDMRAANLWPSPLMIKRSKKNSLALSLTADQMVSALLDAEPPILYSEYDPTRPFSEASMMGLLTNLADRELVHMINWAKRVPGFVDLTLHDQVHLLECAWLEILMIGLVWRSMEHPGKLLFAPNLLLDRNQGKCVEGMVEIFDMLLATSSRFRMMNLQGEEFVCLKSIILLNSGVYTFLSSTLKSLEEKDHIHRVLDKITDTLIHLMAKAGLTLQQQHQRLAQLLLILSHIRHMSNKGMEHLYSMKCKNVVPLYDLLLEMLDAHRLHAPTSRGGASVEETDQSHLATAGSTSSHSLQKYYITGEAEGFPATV
structure (smiles),measurement,setting,value
NC(=O)O,outcome,[1],inactive
same,outcome,[2],inactive
CC1(C)CCC(Cc2ccc(Cl)cc2)C1(O)Cn1cncn1 (stereo unspecified),outcome,[1],inactive
same,outcome,[3],inactive
same,outcome,[4],inactive
same,AC50,[5],1.35 µM (active)
same,AC50,[6],5.17 µM (active)
same,outcome,[7],inactive
same,AC50,[2],74.5 µM (active)
O=C(Nc1ccc2[nH]ccc2c1)c1cc2cc(F)ccc2n1Cc1cccc(F)c1,AC50,[1],14.5 µM (active)
same,AC50,[8],10 µM (active)
same,AC50,[2],12.4 µM (active)
same,outcome,[9],inactive
CC(C)(c1ccc(OCC2CO2)cc1)c1ccc(OCC2CO2)cc1 (stereo unspecified),outcome,[1],inactive
same,AC50,[2],82.5 µM (active)
same,outcome,AR (gene 367),inactive
Cc1ccccc1N,outcome,[1],inactive
same,AC50,[2],0.893 µM (active)
same,outcome,[2],inactive
COC(=O)c1sccc1S(=O)(=O)NC(=O)Nc1nc(C)nc(OC)n1,outcome,[8],inactive
same,outcome,[2],inactive
COP(=O)(OC)O/C(=C\Cl)c1cc(Cl)c(Cl)cc1Cl,outcome,[1],inactive
same,outcome,[5],inactive
same,outcome,[6],inactive
same,AC50,[2],58.1 µM (active)
CCN1CCC2(CC1)COc1cc3c(cc12)N(C(=O)c1ccc(-c2ccc(-c4nnc(C)o4)cc2C)cc1)CC3,AC50,[1],9.92 µM (active)
same,AC50,[2],8.01 µM (active)
same,outcome,AR (gene 367),inactive
same,AC50,[9],8.14 µM (active)
O=C(O)C(F)(F)C(F)(F)C(F)(F)C(F)(F)C(F)(F)C(F)(F)C(F)(F)C(F)(F)C(F)(F)C(F)(F)F,AC50,[1],36 µM (active)
same,outcome,[2],inactive
CCCCCCCCc1ccc(O)cc1,AC50,[1],29.8 µM (active)
same,AC50,[2],24.4 µM (active)
CCCCCCCCSC(=O)Oc1cc(Cl)nnc1-c1ccccc1,outcome,[8],inactive
C=C(C)C#N,outcome,[1],inactive
same,outcome,[2],inactive
[O-][Cl+2]([O-])O,outcome,[1],inactive
same,outcome,[2],inactive
O=[N+]([O-])c1ccc(O)c([N+](=O)[O-])c1,AC50,[1],50 µM (active)
same,AC50,[8],50 µM (active)
same,outcome,AR (gene 367),inactive
same,outcome,[9],inactive
CC(C)(c1ccccc1)c1ccc(O)c(C(C)(C)c2ccccc2)c1,AC50,[1],10.1 µM (active)
same,AC50,[8],12.8 µM (active)
same,AC50,[2],8.68 µM (active)
c1cc[c]([Hg][c]2ccccc2)cc1,AC50,[1],26.6 µM (active)
same,AC50,[2],36.3 µM (active)
same,outcome,AR (gene 367),inactive
COc1ccc(C=O)cc1,outcome,[1],inactive
same,outcome,[2],inactive
O=C/C=C/c1ccccc1,outcome,[1],inactive
same,outcome,[8],inactive
same,outcome,[2],inactive
CC(=O)c1cc(C(C)(C)C)cc2c1CCC2(C)C,outcome,[8],inactive
same,outcome,[2],inactive
CC(=O)[O][Hg][c]1ccccc1,AC50,[1],1.68 µM (active)
same,AC50,[2],1.32 µM (active)
same,AC50,[9],0.387 µM (active)
COP(=S)(OC)Oc1ccc(Sc2ccc(OP(=S)(OC)OC)cc2)cc1,outcome,[1],inactive
same,AC50,[2],85.5 µM (active)
Clc1nc(Cl)nc(Cl)n1,outcome,[8],inactive
same,outcome,[2],inactive
COP(=O)(OC)OC,outcome,[1],inactive
same,outcome,[2],inactive
CNC,outcome,[8],inactive
ClC1(Cl)C2(Cl)C3(Cl)C4(Cl)C(Cl)(Cl)C5(Cl)C3(Cl)C1(Cl)C5(Cl)C24Cl (stereo unspecified),outcome,[1],inactive
same,outcome,[2],inactive
same,outcome,[9],inactive
CN(C)N=O,outcome,[1],inactive
same,outcome,[2],inactive
C[C@@H]1C[C@@H]([C@H](O)CC2CC(=O)NC(=O)C2)C(=O)[C@@H](C)C1,AC50,[1],2.1 µM (active)
same,AC50,[8],1.35 µM (active)
same,AC50,[2],522 nM (active) and 1.49 µM (active)
same,AC50,[9],2.46 µM (active)
C[C@]12CCC(=O)C[C@@H]1CC[C@@H]1[C@@H]2CC[C@]2(C)[C@@H](O)CC[C@@H]12,outcome,[3],inactive
same,AC50,[4],0.851 µM (active)
same,outcome,[5],inactive
same,outcome,[7],inactive
C=CC(=O)OCCCCCC(C)C,AC50,AR (gene 367),50 µM (active)
ClCC(Cl)CCl,outcome,[9],inactive
O=C(O)C(Cl)(Cl)Cl,outcome,[9],inactive
